# Reference: PubChem BioAssay AID686979 (National Center for Advancing Translational Sciences (NCATS), 2013)
# The whole screen tested about 420,000 compounds, of which about 50,000 (12%) were called active. About 26% were inconclusive and are not listed. The call rests on the fitted dose curve; in most records, active means well fitted inhibition curve with a large enough effect; inconclusive means small, poorly fitted or top-dose-only effect; inactive means flat fitted curve, though single readings scatter. The entries come from a sample that favours actives as a whole. A call without a number means that no potency is given here.
# Test: qHTS for Inhibitors of human tyrosyl-DNA phosphodiesterase 1 (TDP1): qHTS in cells in presence of CPT; further: nearly all actives have a fitted effect of over 55% in size
# Settings: chicken DT40 Tdp1-/-;hTDP1 cells + 20 nM CPT, ATP luminescence, 48 h; series mostly up to 46.2 µM
# In short: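 Chicken DT40 Tdp1-/- cells stably complemented with human TDP1 were seeded at 400 cells/well in medium containing 20 nM camptothecin, exposed to pin-transferred compounds, and grown at 37 °C for at least 48 hr. Viability was read as ATP luminescence.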
# Potency means the concentration at half of the fitted maximal effect.
row,Compound,Potency
1,Cc1ccc(NC(=O)Cn2cnc3c(OCc4ccccc4)ncnc32)cc1C,inactive
2,CC1(C(=O)NCc2ccccc2)CN(S(C)(=O)=O)CC(=O)N1CC(F)(F)F (stereo unspecified),inactive
3,COc1ccc2c(c1)N(C)/C(=C1/SC(=S)N(NC(C)=O)C1=O)S2,inactive
4,CC(C)(O)C#Cc1ccc(CNC[C@H]2O[C@@H](n3cnc4c(=O)[nH]c(N)nc43)[C@H](O)[C@@H]2O)s1,inactive
5,Cc1ccc2c(C(=O)CN3CCCC3)c(C)[nH]c2c1,inactive
6,O=C(CN(C(=O)c1nsc(Cl)c1Cl)c1cccc(F)c1)NC1CCCC1,inactive
7,CC(=O)N1CCc2cc(S(=O)(=O)NC3CCCCC3)ccc21,inactive
8,CN(CC(=O)NCCc1ccc(S(N)(=O)=O)cc1)CC(=O)Nc1ccc(F)c(F)c1F,inactive
9,CCOC(=O)c1c(C)c(C(=O)NCCc2ccc(S(N)(=O)=O)cc2)c(C)n1CC,inactive
10,CN(Cc1ccccc1)C(=O)c1cc2c(=O)n(C)c3ccccc3c2s1,inactive
11,CC1(C(=O)NCCc2c[nH]c3ccccc23)C=CC2(CCCCC2)N1C(=O)c1ccccc1 (stereo unspecified),18.4 µM (active)
12,COc1cccc(-n2c(SCC(=O)c3c[nH]c4ccccc34)nc3ccccc3c2=O)c1,20.6 µM (active)
13,CC1=NN(C(N)=S)C(=O)C1N=Nc1cc(Cl)ccc1Cl (stereo unspecified),inactive
14,O=C(CNC(=O)c1ccc2ccccc2c1)Nc1ncccc1O,inactive
15,CC(C)(C)OC(=O)CNC(=O)c1[nH]cnc1C(=O)N[C@@H](CCCCN)C(=O)OC(C)(C)C,inactive
16,O=C1NN(c2ccccc2)C(=O)/C1=C/c1ccc(-c2cccc(C(=O)O)c2)o1,inactive
17,Cc1ccc(NS(=O)(=O)c2ccc(C(C)(C)C)cc2)cn1,inactive
18,Nc1nc(SCc2ccc([N+](=O)[O-])cc2)c2ncn(C3OC(CO)C(O)C3O)c2n1 (stereo unspecified),inactive
19,O=C(Nc1cccc(NC(=O)c2ccc(Br)cc2)c1)c1ccccc1,inactive
20,COc1ccc(C2C(C(C)=O)=C(O)C(=O)N2Cc2cccnc2)cc1 (stereo unspecified),inactive
21,O=C(NCc1cccnc1)c1ccc2nc([C@@H]3O[C@H](CO)[C@H](O)[C@H](O)[C@H]3O)[nH]c2c1,inactive
22,Cc1noc(C)c1S(=O)(=O)N(C)C[C@H]1Oc2ccc(NC(=O)C3CC3)cc2C(=O)N([C@H](C)CO)C[C@@H]1C,inactive

row,Compound,Potency
1,CCOc1ncccc1C(=O)Nc1ccc(S(=O)(=O)Nc2nc(C)cc(C)n2)cc1,inactive
2,CCOc1cccc(-c2nn3c(-c4ccccn4)nnc3s2)c1,inactive
3,CCOC(=O)n1c(SCC(=O)N(CC)CC)nc2ccccc21,inactive
4,CC(Oc1ccc2c(-c3ccccc3)cc(=O)oc2c1)C(=O)NC(Cc1c[nH]c2ccccc12)C(=O)O (stereo unspecified),inactive
5,O=C(/C=C/c1ccc(Cl)cc1)N1CCN(c2ccccc2[N+](=O)[O-])CC1,inactive
6,O=C(CCCN=C1NS(=O)(=O)c2ccccc21)OCC(=O)c1ccc(F)c(F)c1,inactive
7,Cc1nn(-c2ccccc2)c2sc(C(=O)N(Cc3ccco3)C(C)C(=O)NC(C)(C)C)cc12 (stereo unspecified),13 µM (active)
8,CCCC(=O)N1CCC1(C)C(=O)NCc1ccc(SC)cc1 (stereo unspecified),inactive
9,O=C(Nc1ccccc1Cl)O/N=C(/c1ccccc1)c1ccccn1,inactive
10,Cc1ccc(C)c(OCCC(=O)OCC(=O)N2CCN(c3ccccc3)CC2)c1,inactive
11,Cc1ccc(-c2csc(NNC(=O)c3ccccc3)n2)cc1,4.11 µM (active)
12,O=S(=O)(c1ccc(F)cc1)n1ccc(-c2cnc(-c3ccccc3)s2)n1,inactive
13,C=C1C=C(C(F)F)n2ncc(C(=O)NCCc3ccccc3OC)c2N1,15.8 µM (active)
14,C/C(Cc1ccccc1)=N\NC(=O)CNC(=O)c1cccc(Br)c1,inactive
15,Cc1cc(OC(=O)c2ccc(OC(C)C)cc2)c([N+](=O)[O-])c(=O)[nH]1,inactive
16,CCn1nc(C)c(NC(=O)/C=C/c2ccc(OC)c(COc3ccc(Br)cc3)c2)c1C,16.4 µM (active)
17,CN(C)CCCN(C(=O)c1ccc(S(=O)(=O)N2CCCCCC2)cc1)c1nc2ccc(Br)cc2s1,11.6 µM (active)
18,CC1CCN(C(=O)c2cccc(S(=O)(=O)N3CCCc4ccccc43)c2)CC1,16.4 µM (active)
19,O=C(Nc1ccc(C(=O)O)cc1)/C(=C\c1ccccc1)NC(=O)c1ccc(Br)cc1,inactive
20,COc1ccc(C)cc1Nc1nc(-c2c(C)[nH]c3ccccc23)cs1,inactive
21,Cc1noc(C)c1C(=O)N1CCC1(C)C(=O)NS(=O)(=O)c1ccc(C#N)cc1 (stereo unspecified),inactive
22,Cc1cc(=O)oc2cc(NC(=O)C(C)Oc3ccccc3)ccc12 (stereo unspecified),inactive

row,Compound,Potency
1,COc1cc(Nc2nc3ccc(Cl)cc3n3cnnc23)cc(OC)c1OC,20.6 µM (active)
2,Cc1noc(C)c1S(=O)(=O)N(C)C[C@H]1OCCCC[C@@H](C)Oc2ccc(NC(=O)CCCN(C)C)cc2C(=O)N([C@H](C)CO)C[C@@H]1C,inactive
3,CCCCOc1ccc(CON(C(C)=O)C(C)=O)cc1Cl,inactive
4,Cc1c(C(=O)N2CCCc3ccccc32)oc2ccccc12,inactive
5,OC(c1ccc(Cl)cc1)C(CN1CCOCC1)c1ccccc1 (stereo unspecified),inactive
6,Brc1ccc(CN2CC[C@H]3C=CCc4cccc(c43)C2)cc1,14.1 µM (active)
7,CC(=O)N1CCc2ccc(N)cc21,inactive
8,CC(=O)N1c2ccc(S(=O)(=O)N(C)CC(=O)N(C)Cc3ccccc3)cc2CC1C (stereo unspecified),inactive
9,CCc1ccc(-c2nn(-c3ccccc3C)cc2C(=O)N2CCN(C3CCS(=O)(=O)C3)CC2)cc1 (stereo unspecified),inactive
10,CC(=O)N(Cc1cc(=O)[nH]c2ccccc12)c1ccc(C)cc1C,inactive
11,COc1cc(OC)cc(-c2nnc(N(C)C(=O)c3ccncc3)s2)c1,inactive
12,CCc1[nH]nc(C(=O)N2CCCC(CNS(=O)(=O)c3cccs3)C2)c1C (stereo unspecified),inactive
13,CCOC(=O)CSc1ncc(-c2cccc(Cl)c2)cn1,inactive
14,S=c1[nH]nc(COc2ccccc2)n1-c1ccccc1,inactive
15,CCNC(=O)c1cnn(-c2ccccc2)c1-c1ccccc1,inactive
16,Cc1nn(C(C)CC(=O)O)c(C)c1C (stereo unspecified),inactive
17,CC(=O)Nc1cc(-c2ccc(N3CCN(C)CC3)cc2)cn2c(-c3ccc(F)cc3)cnc12,5.17 µM (active)
18,COc1ccc(CN2C(=O)C(CC(=O)NCCCCc3ccccc3)CC(C(=O)N3CCOCC3)=C2C)cc1 (stereo unspecified),inactive
19,O=C(N/N=C\c1cc(Br)c(Br)o1)C1COc2ccccc2O1 (stereo unspecified),inactive
20,Cc1ccc(O)c(NC(=O)CCS(=O)(=O)c2nc(-c3ccc4c(c3)OCO4)cc(C(F)(F)F)n2)c1,8.2 µM (active)
21,O=C(Cn1c(=O)n(Cc2ccccc2)c(=O)c2sc3ccccc3c21)Nc1ccccc1F,inactive
22,Nc1nnc(SCC(=O)NCC(=O)Nc2ccc(F)c(F)c2F)s1,inactive
